Compound activity: PubChem BioAssay, National Center for Advancing Translational Sciences (NCATS)
Tau fluor counter: counter-screen for tau fibril formation inhibitors; tau K18 P301L Alexa594 fluorescence, heparin fibrillization; Potency, µM (top dose mostly 57.7 µM), inactives show at the top dose activity change, negative = decrease; 0.93% of 280,000 active; note: potency is the fitted concentration of half-maximal effect; % is set by controls: 0 for no effect and ±100 for the full control effect; nearly all actives have a fitted effect of over 55% in size
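Human K18 P301L tau (15 uM unlabeled plus 0.24 uM Alexa 594-labeled, final) in 100 mM sodium acetate pH 7 was mixed with compound and 20 uM heparin and incubated 6 hr at 37 C.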
JMJD2E inh: blocks human JMJD2E demethylase activity | B2RXH2 | JMJD2E catalytic domain, FDH-coupled NADH fluorescence (FDH is formaldehyde dehydrogenase) | Potency, µM (highest dose often 57.1 µM), inactives show top-dose activity change, negative = inhibition, hits mostly inhibitors | 1.6% of 230,000 active; active = well fitted inhibition curve with a large enough effect, not every such curve was filed as active; inconclusive = small, poorly fitted or top-dose-only effect, or another doubt; inactive = no such curve, though single readings can be large or run the other way;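 note: potency is the fitted concentration of half-maximal effect; 0% = wells with enzyme and -100% = buffer wells without enzyme; nearly all actives have a fitted effect of over 50% in size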
Tau fibril ThT: blocks human tau fibril formation measured by thioflavin T; P10636; recombinant tau K18 P301L, heparin-induced fibrillization, ThT fluorescence; Potency, µM (doses to about 57.4 µM), for the others: at the highest dose activity, negative = inhibition, hits mostly inhibitors; 2.1% of 270,000 active; AID 1460; note: potency is the fitted concentration of half-maximal effect; % is set by controls: 0 for no effect and ±100 for the full control effect; nearly all actives have a fitted effect of over 55% in size
Target sequence (P10636 561-689 P618L limits assumed): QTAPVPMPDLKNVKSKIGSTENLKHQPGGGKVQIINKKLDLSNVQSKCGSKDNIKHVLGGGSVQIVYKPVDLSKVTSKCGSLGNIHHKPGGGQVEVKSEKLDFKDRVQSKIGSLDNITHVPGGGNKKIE
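Recombinant human tau K18 fragment […] carrying P301L, 15 uM unlabeled plus 0.24 uM Alexa 594-labeled, was fibrillized with 20 uM heparin in 100 mM sodium acetate pH 7 for 6 hr at 37 C; 30 uM ThT fluorescence read after 1 hr.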
Tau FP inhib: tau fibrillization inhibition (FP); P10636; K18 P301L tau heparin fibrillization, Alexa594 FP, 6 h; Potency, µM (doses to about 57.7 µM), without a hit: at the top dose activity, negative = inhibition, most hits filed as inhibitors; 0.39% of 280,000 active; note: potency is the fitted concentration of half-maximal effect; % is set by controls: 0 for no effect and ±100 for the full control effect; nearly all actives have a fitted effect of over 55% in size
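Heparin (20 uM) drove fibril formation of recombinant tau K18 P301L, 15 uM unlabeled with 0.24 uM Alexa 594 label, for 6 hr at 37 C in 100 mM sodium acetate pH 7. Fluorescence polarization (555/632 nm) read 1 hr after 30 uM ThT.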
ALDH1A1 inh-1: blocks purified human ALDH1A1 activity; Potency, µM (top dose mostly 75.3 µM), for inactives: top-dose activity, negative = inhibition, most hits filed as inhibitors; Purified ALDH1A1, NADH fluorescence, propionaldehyde substrate; 7.3% of 220,000 active; P00352; AID 1030; active = well fitted inhibition curve with a large enough effect, not every such curve was filed as active; inconclusive = small, poorly fitted or top-dose-only effect, or another doubt; inactive = no such curve, though single readings can be large or run the other way;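 note: potency is the fitted concentration of half-maximal effect; plate controls were no enzyme wells and a reference inhibitor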
HPGD inh: inhibitors of human 15-hydroxyprostaglandin dehydrogenase (HPGD); P15428; purified HPGD, NADH fluorescence kinetic, PGE2 substrate; Potency, µM, for the others: at the top dose activity change, negative = inhibition, hits mostly inhibitors; 4.3% of 150,000 active; active = well fitted inhibition curve with a large enough effect, not every such curve was filed as active; inconclusive = small, poorly fitted or top-dose-only effect, or another doubt; inactive = no such curve, though single readings can be large or run the other way; note: potency is the fitted concentration of half-maximal effect; % is set by controls: 0 for no effect and ±100 for the full control effect
Target sequence (P15428 whole entry, looked up): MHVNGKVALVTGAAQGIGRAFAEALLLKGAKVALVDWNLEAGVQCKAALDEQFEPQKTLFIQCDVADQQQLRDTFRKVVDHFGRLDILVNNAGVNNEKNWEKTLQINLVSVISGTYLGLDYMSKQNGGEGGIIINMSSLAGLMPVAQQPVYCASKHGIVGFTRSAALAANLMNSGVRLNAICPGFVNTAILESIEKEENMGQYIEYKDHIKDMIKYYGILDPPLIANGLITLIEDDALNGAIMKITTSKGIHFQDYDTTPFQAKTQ
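20 nM HPGD preincubated 15 min at room temperature with compound in 50 mM Tris-HCl pH 8, 0.01% Tween 20. Started with 1 mM NAD+ and 30 uM prostaglandin E2; NADH fluorescence (360/450 nm) read 5 times over 30-s intervals, last minus first.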
HPGD inh cf: confirmation of human HPGD inhibitors; recombinant HPGD, NADH fluorescence, PGE2 substrate; Potency, µM (highest dose often 57.1 µM), inactives show at the top dose activity change, negative = inhibition, most hits filed as inhibitors; shares compounds with HPGD inh; 90% of 90 active; calls by dose curve
ALDH1A1 inh-2: Inhibits human ALDH1A1, confirmation and counter-screen. shares compounds with ALDH1A1 inh-1. purified ALDH1A1, NADH fluorescence, propionaldehyde/NAD+. Potency, µM (highest dose often 57.1 µM), inactives show at the highest dose activity change, negative = inhibition, usual class: inhibitors. 90% of 90 active. AID 493210; calls by dose curve
Active calls of the source: *; u = inconclusive; x = no result shown; [ ] = dose if it differs, or a comment. Shown are actives, neighbours in structure and some others; about 9.9% of the full set was active somewhere. Unless noted, calls come from the whole dose curve; as a rule, active = well fitted curve in the direction sought with a large enough effect; inconclusive = small, poorly fitted or top-dose-only effect, or another doubt; inactive = no such curve, though single readings can be large; an effect the other way counts as inactive or inconclusive.

SMILES	Tau fluor counter	JMJD2E inh	Tau fibril ThT	Tau FP inhib	ALDH1A1 inh-1	HPGD inh	ALDH1A1 inh-2	others
CCCCCSc1nc2c(c(=O)[nH]c(=O)n2C)n1CCc1ccccc1	8%	3%	-3%	5%	0.71µM*	-17%	1.3µM*
CCCCOc1ccc(C(=O)CCN2CCCCC2)cc1	9%	7%	u	12%	0.045µM*	-20%	0.79µM*
O=C(CCNc1ccccc1)c1ccc2c(c1)OCO2	-15%	-1%	u	10%	0.89µM*	-18%	2.2µM*
CC(C)CSC1=NSC2=NC(=O)/C(=C\c3ccccc3)C(=N)N12	-18%	-3%	u	-1%	u	x	x
O=C(CSc1nnnn1-c1ccccc1Cl)Nc1ccc2c(c1)OCCO2	-28%	-6%	u	2%	0.22µM*	-6%	0.25µM*
Fc1ccc(-n2nc(-c3ccccc3)c3cnc4ccccc4c32)cc1Cl	-8%	x	-4%	-5%	x	x	x
Cn1c(SCC(=O)N2CCc3ccccc32)nnc1-c1ccc(S(=O)(=O)N2CCCC2)cc1	-3%	u	4%	0%	u	u	x
Cc1ccc(-n2c(SCC(=O)NCC3CCCO3)nnc2-c2ccoc2C)cc1 (stereo unspecified)	-1%	3%	0%	0%	4%	-6%	x
COc1ccc(N2CC(NC(=O)c3ccc(Br)o3)CC2=O)cc1 (stereo unspecified)	-11%	x	-7%	-10%	x	x	x
COC(=O)CN1C(=S)N(c2ccc(OC)cc2)C(=O)/C1=C/c1ccc(N2CCOCC2)cc1	-28%	-3%	u	13%	u	x	x
O=C1C=CC(=O)C2=C1C1c3ccccc3C2c2ccccc21	u	14µM*	20µM*	35µM*	0.71µM*	1.1µM*	0.56µM*
CC(C)N(C(=O)CN1C(=O)C(=O)c2ccccc21)c1ccccc1	12%	-10%	-4%	3%	0.028µM*	x	0.035µM*
CC1CCN(Cc2nc3c(c(=O)n(C)c(=O)n3C)n2CCCc2ccccc2)CC1	3%	4%	-2%	3%	0.63µM*	-4%	0.5µM*
C[N+](C)(C)CCC(=O)c1cccc2ccccc12	3%	u	u	u	0.071µM*	14µM*	0.035µM*
COc1ccc(C(=O)CCNc2ccc3c(c2)OCCO3)cc1	-21%	-9%	u	7%	0.32µM*	x	4µM*
COc1cc(NC(=O)CN2CCN(S(=O)(=O)c3ccc(C(C)C)cc3)CC2)cc(OC)c1	-21%	0%	2%	-1%	2.2µM*	-14%	3.2µM*
O=C(CCNc1ccc(Cc2ccncc2)cc1)c1cccc([N+](=O)[O-])c1	16µM*[quencher]	-8%	u	u	0.4µM*	x	0.5µM*
Cc1[nH]nc2c1C(CC(C)C)C(C#N)=C(N)O2 (stereo unspecified)	-10%	u	-15%	2%	x	x	x
C[C@H](Cc1ccc(O)c(O)c1)[C@@H](C)Cc1ccc(O)c(O)c1	-3%	14µM*	1%	0%	0.16µM*	3.2µM*	2.2µM*
CC(C)C1OC(c2cccc(NC(=O)c3cccs3)c2)OCC1(C)C (stereo unspecified)	u	2%	10%	u	7%	x	x
CO/N=C(\C(=O)NC1C(=O)N2C(C(=O)OCOC(=O)C(C)(C)C)=C(/C=C\c3scnc3C)CSC12)c1csc(N)n1 (stereo unspecified)	-12%	-7%	u	-13%	0.35µM*	u	0.79µM*
COc1ccc(OC)c(-n2nnnc2SCC(=O)Nc2nc(C)c(C)s2)c1	-21%	0%	-12%	u	u	-14%	1.8µM*
O=C1N=C(N2CCN(Cc3ccccc3)CC2)S/C1=C/c1cccs1	-7%	-8%	u	2%	x	x	x
O=C(NC(=S)Nc1cccc([N+](=O)[O-])c1)c1ccco1	-1%	-2%	-4%	3%	3%	-3%	x
Cc1cccc(Cn2c(N3CCCCC3C)nc3c2c(=O)[nH]c(=O)n3C)c1 (stereo unspecified)	0%	-4%	-6%	6%	0.28µM*	-19%	0.25µM*
SMILES	Tau fluor counter	JMJD2E inh	Tau fibril ThT	Tau FP inhib	ALDH1A1 inh-1	HPGD inh	ALDH1A1 inh-2	others
Cn1cc(S(=O)(=O)c2ccccc2)n(C)c1=O	3%	38%	-1%	7%	7%	x	x
O=C(C1CCCN(S(=O)(=O)c2ccc(Br)s2)C1)N1CCN(c2ccccc2)CC1 (stereo unspecified)	-27%	x	-15%	9%	x	x	x
COc1cc(NCCC(=O)O)c2ncccc2c1	x	x	x	x	22%[13.5 µM]	-14%	x
CCCOc1ccc2[nH]cc(C(=O)O)c(=O)c2c1	-7%	-3%	-7%	-1%	3%	-10%	x
Cc1ccc(C)c(Cn2nnc3c(=O)[nH]c(C(=O)NCC4CCCO4)nc32)c1 (stereo unspecified)	8%	0%	10%	13%	-11%	1.3µM*	x	HPGD inh cf=0.4µM*
Cc1ccc(S(=O)(=O)c2nc(-c3ccccc3F)oc2N2CCCCC2)cc1	-21%	x	-15%	4%	x	x	x
COCCNC(=O)c1nc2c(nnn2Cc2cc(C)ccc2C)c(=O)[nH]1	2%	-6%	10%	-1%	u	0.2µM*	x	HPGD inh cf=0.71µM*
